# The full ranking holds about 33,000 sequences; the median of “E-score (-0.5 to 0.5)” is about -0.0034, and the highest 2% start at about 0.25. Only a selection was taken, and the highest values are over-represented in it overall.
# Biological target: T1, Yap3 (UniProt P38749)
# T1 sequence: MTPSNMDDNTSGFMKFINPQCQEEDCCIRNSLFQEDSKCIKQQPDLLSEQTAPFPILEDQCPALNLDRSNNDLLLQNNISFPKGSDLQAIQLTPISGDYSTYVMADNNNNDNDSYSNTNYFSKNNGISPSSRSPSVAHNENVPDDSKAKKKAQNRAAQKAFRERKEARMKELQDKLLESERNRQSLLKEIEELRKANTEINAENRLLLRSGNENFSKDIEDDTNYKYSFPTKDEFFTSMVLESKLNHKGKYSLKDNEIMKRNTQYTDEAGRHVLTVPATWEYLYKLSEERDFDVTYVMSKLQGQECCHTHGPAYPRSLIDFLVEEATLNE
# Assay: PBM E-score (8-mer binding enrichment) (E-score (-0.5 to 0.5)); higher = stronger / more preferred TF binding
# Settings: protein concentration: 100 nM; construct: GST-full length
# Procedure, shortened: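 For each ungapped eight-base word taken together with its reverse complement, the Universal PBM Analysis Suite assigned an E-score. Binding data came from GST-tagged yeast transcription factors, applied at about 100-200 nM, on universal all-10-mer Agilent arrays made double-stranded by primer extension. Fluorescent anti-GST marked bound protein, and scans were normalised with masliner.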
row,Sequence,PBM E-score
1,ACGAAAAG,0.153
2,ATCGATGC,0.133
3,ATTCGTTC,0.27
4,ACCCTATA,-0.084
5,AACACTGC,0.186
6,GTGTATTA,0.338
7,GGCAATAA,0.114
8,GATTGGTA,0.305
9,CACTGAAA,0.0595
10,AATTTACT,0.271
11,CAATGAAA,0.077
12,GATTATGC,0.0614
13,TGTTGGAA,0.122
14,CGACCCCA,-0.16
15,AAATTACG,0.172
16,AATAAGAA,0.269
17,ACTAACAG,0.315
18,CAATATGG,-0.00272
19,CAAAGATA,0.0838
20,CATAATGG,-0.033
21,ACTTATAC,0.174
22,ATCGTTTA,0.135
23,CTTACGTC,0.0927
24,CGACTCCG,-0.24
25,CGTCTGAA,-0.104

row,Sequence,PBM E-score
1,GAAATGAC,0.259
2,CATCAGAC,-0.133
3,CCACTAGC,-0.158
4,GGCTTCCC,-0.127
5,ACCCCCAT,-0.246
6,ATTAAACG,0.215
7,TTACTAAA,0.401
8,CTAAAGTA,-0.0221
9,ATGACTAC,0.0437
10,AACAACAT,0.191
11,ATATAAAT,0.242
12,ACTCACCA,-0.0571
13,GTTACGTA,0.182
14,GTACTAAA,0.21
15,AGAGAGGA,-0.261
16,ATGGGTAG,-0.0623
17,TATATACA,0.226
18,CTTCGTAA,0.141
19,AATTGGGC,0.0215
20,CTTGAAAA,0.161
21,ACTTACGC,0.122
22,AATATTCG,0.223
23,CCTATAAC,-0.0793
24,AATATGGC,0.0119
25,ATTGAATC,0.0178

row,Sequence,PBM E-score
1,ACGCGCGC,0.181
2,AGTATAAT,0.293
3,AGAATCGG,-0.0519
4,GAAATATA,0.248
5,ATTGTTAC,0.288
6,ACATTCTG,-0.0885
7,ACCTTATC,0.0868
8,CTCCTCCC,-0.358
9,CTAATTAA,0.135
10,ATTACAGA,0.11
11,TAATGGAA,0.256
12,AAAATATA,0.19
13,AAGTACGG,-0.0366
14,TCAAGCAA,-0.15
15,CAATATAG,0.218
16,ATACATAG,0.112
17,GTGAGTAA,0.154
18,ATCCCTGA,-0.0313
19,ACCGCAAA,0.109
20,TTCCCGAA,0.115
21,AGCGTCGA,0.124
22,CTGACTTA,0.16
23,TACAGTAA,0.183
24,ATCGCACC,-0.106
25,AAATACAA,0.197

row,Sequence,PBM E-score
1,GTAGTTAA,0.142
2,GCTTATTA,0.232
3,CTGGGCCC,-0.273
4,ACATAACT,0.192
5,TTAAACAA,-0.026
6,ATTAACTC,0.193
7,ATTACTGG,-0.0154
8,ATTTCGAC,-0.0412
9,GATGAGAA,0.0962
10,GAAGCTAA,-0.136
11,CACAGCAA,0.103
12,AAATTATT,0.275
13,AATTAGTA,0.369
14,AGTAAGTA,0.221
15,ACCATATC,0.0587
16,ATTAGTTA,0.291
17,AATAATGG,0.329
18,ACTATATG,0.193
19,ATACAGAT,0.11
20,AGTGGTTA,0.142
21,GATGACAA,0.264
22,AGAAGGTG,0.029
23,TCGATGCA,-0.0467
24,AGCAACGC,-0.0123
25,CTTATTGC,0.0255

row,Sequence,PBM E-score
1,GGAGCGCA,-0.261
2,CCCTTTTC,-0.00476
3,ATACAAAA,0.284
4,GGTAATAC,0.208
5,ATCTGTTG,-0.0152
6,CATTACAC,0.205
7,GGAAAACC,-0.11
8,ATAATAGG,0.157
9,ACGGCAAT,0.285
10,ATTCAGAA,0.0683
11,AAATTAAA,0.319
12,CATGTGGC,0.0138
13,CTGCCCAA,-0.122
14,AGAATTTG,0.107
15,TAGCAAGA,0.0496
16,AACTAACA,0.211
17,GATTAGAA,0.0967
18,GCGAAGGA,-0.201
19,CATTATTC,0.185
20,GATGGGGA,-0.0817
21,ATATGATC,0.294
22,AGTCACGG,0.00648
23,GACGGGGA,-0.164
24,GTTAATCA,0.256
25,CACGCGAA,-0.0244

row,Sequence,PBM E-score
1,CATAAATA,0.197
2,TAAATTTA,0.26
3,GTTATAAA,0.283
4,ATACAGGG,0.14
5,AGATTACC,0.155
6,CATTACTC,0.221
7,AATGCGCG,0.178
8,AACGAACG,-0.00775
9,AGGATTGA,0.129
10,CACATAAG,0.053
11,ACATGATA,0.263
12,GGATAACA,0.116
13,CACCACAC,0.096
14,AACGGCGG,-0.208
15,AACTATAG,0.0554
16,GACAGAAA,0.183
17,CTTTATAC,0.114
18,GGAAAGAA,0.0609
19,AATATAAA,0.282
20,ATATATGG,0.259
21,CCACTTAC,0.257
22,ATTTATAG,0.206
23,CTCTATAC,-0.129
24,CTCCTACC,-0.275
25,GCATATGA,0.214

row,Sequence,PBM E-score
1,ACCATTAA,0.26
2,ACTACTAC,0.0925
3,CTTATTAC,0.251
4,TCCTTTCA,0.062
5,CCTTCATC,-0.195
6,GCGAATCA,0.173
7,ACTAAATC,0.198
8,AAGGCCAC,-0.143
9,CTAAGCAA,-0.0294
10,TATATGAA,0.203
11,GAGGCATC,-0.206
12,GATTAAGA,0.193
13,AACTGGAC,0.0415
14,TTAATAAA,0.372
15,GGCTCTGA,-0.03
16,AACATAAG,0.308
17,CAATTAGC,0.085
18,ATGACAAG,-0.0324
19,AGTCGACG,0.23
20,CCGTGAAG,-0.167
21,ATTACGCG,0.311
22,TATGAATA,0.266
23,CCTACACG,-0.251
